High-throughput results (PubChem)
An excerpt weighted towards active compounds, which were near 2.4% of everything screened.
FEN1 inh = qHTS Assay for the Inhibitors of Human Flap endonuclease 1 (FEN1) | P39748 | actives 0.35% (n = 390,000) | Recombinant FEN1 flap cleavage, fluorescence, 15 min | Potency, µM (titrated, usually from 114 µM), hits mostly inhibitors; also: nearly all actives have a fitted effect of over 65% in size
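FEN1 at 10 nM preincubated with compounds 15 min at room temperature, then flap DNA substrate added at 50 nM final. Signal read at 0 and 15 min; concentration-response fitted with four-parameter Hill equation.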
POLI inh = qHTS for Inhibitors of Polymerase Iota; DNA polymerase iota (Homo sapiens), Q9UNA4; Pol iota fluorescent replication assay, 10 min; Potency, µM (titrated, usually from 115 µM), hits mostly inhibitors; actives 1% (n = 390,000)
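Pol iota at 10 nM preincubated 15 min with compounds at room temperature; reaction started with fluorescent substrate, 50 nM final. Fluorescence read kinetically at 0 and 10 min; buffer-only wells as negative control.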
POLB inh = qHTS Assay for Inhibitors of DNA Polymerase Beta; P06746; Potency, µM (doses to about 114 µM), most hits filed as inhibitors; AID 485314, 2010; Pol beta primer extension/strand displacement, fluorescence kinetic; actives 1.3% (n = 340,000)
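Curves were derived by four-parameter Hill fits of normalized qHTS data. The kinetic fluorescent primer-extension read was taken at 0 and 10 min after 50 nM substrate, following a 15 min room-temperature preincubation of 10 nM enzyme with compounds.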
WRN helicase inh-1 = qHTS for Inhibitors of WRN Helicase; actives 0.46% (n = 360,000); WRN helicase unwinding, fluorescent forked duplex, kinetic; Bifunctional 3'-5' exonuclease/ATP-dependent helicase WRN (Homo sapiens), Q14191; Potency, µM (doses to about 114 µM), actives largely listed as inhibitors; AID 651768, 2012; also: nearly all actives have a fitted effect of over 55% in size
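Enzyme (20 nM final) and test compound sit together 15 min at room temperature before substrate addition. Substrate is a single-forked duplex oligonucleotide (100 nM) labelled with fluorophore and quencher, with 2 mM ATP; helicase unwinding raises red fluorescence, read kinetically.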
Pol eta inh = qHTS for Inhibitors of Polymerase Eta. recombinant Pol eta, fluorescent DNA replication assay. Potency, µM (doses to about 114 µM), usual class: inhibitors. actives 1.2% (n = 390,000)
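Pol eta (10 nM) was preincubated with compounds for 15 min at room temperature, after which fluorescent replication substrate (50 nM final) was added to start the reaction. Fluorescence was read kinetically at 0 and 10 min.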
POLK inh = qHTS for Inhibitors of Polymerase Kappa; DNA polymerase kappa (Homo sapiens), Q9UBT6; purified Pol kappa, fluorescent DNA synthesis assay, 10 min; Potency, µM (highest dose often 107 µM), hits mostly inhibitors; actives 0.53% (n = 400,000); AID 588579, 2011
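First, compounds were pin-transferred onto 10 nM Pol kappa. After 15 min at room temperature, substrate was added to 50 nM final. Fluorescence was then measured kinetically at 0 and 10 min.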
WRN helicase inh-2 = qHTS for Inhibitors of WRN Helicase: Confirmatory Assay for Cherry-picked Compounds. shares compounds with WRN helicase inh-1. WRN helicase DNA unwinding, fluorescence kinetic. Potency, µM (titrated, usually from 57.1 µM), actives largely listed as inhibitors. actives 63% (n = 610). AID 720497, 2013; also: nearly all actives have a fitted effect of over 65% in size
TO DNA binding = qHTS for Inhibitors of WRN Helicase: Thiazole Orange DNA Binding Counterscreen; shares compounds with WRN helicase inh-1; thiazole orange DNA binding displacement, fluorescence; Potency, µM (highest dose often 57.1 µM), most hits filed as inhibitors; actives 10% (n = 610); AID 720499, 2013;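 also: drop in dye fluorescence marks compound binding to DNA; nearly all actives have a fitted effect of over 60% in size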
BLM helicase inh = qHTS for Inhibitors of WRN Helicase: BLM Helicase Counterscreen for WRN Inhibitors | shares compounds with WRN helicase inh-1 | Recombinant BLM helicase DNA unwinding, red fluorescence | Potency, µM (titrated, usually from 57.1 µM), most hits filed as inhibitors | actives 60% (n = 610) | AID 720503, 2013; also: nearly all actives have a fitted effect of over 60% in size
Of the large screens only hits and unclear results are named; the others gave an inactive call (follow-up assays come after a bar, where shown). Calls follow the shape of the dose curve; as a rule, active = well fitted curve in the direction sought with a large enough effect; inconclusive = small, poorly fitted or top-dose-only effect, or another doubt; inactive = no such curve, though single readings can be large; an effect the other way counts as inactive or inconclusive.

CCCCNC(C(=O)Nc1ccc([N+](=O)[O-])cc1Br)c1ccccc1 (stereo not drawn)	POLI inh inconclusive, WRN helicase inh-1 inconclusive | WRN helicase inh-2 inactive | TO DNA binding inactive | BLM helicase inh inactive
CC[C@H](C)[C@H](NC(=O)[C@@H]1CCCN1C(=O)[C@H](Cc1cnc[nH]1)NC(=O)[C@@H](NC(=O)[C@H](Cc1ccc(O)cc1)NC(=O)[C@@H](NC(=O)[C@H](CCCN=C(N)N)NC(=O)CNC)C(C)C)[C@@H](C)CC)C(=O)O	none (no result: FEN1 inh, POLI inh, POLB inh, WRN helicase inh-1, Pol eta inh)
CN(C)CCCNc1nc2cc(-c3ccc4c(ccn4C)c3)sc2c(=O)n1C	WRN helicase inh-1 inconclusive (no result: FEN1 inh, POLI inh, POLB inh, Pol eta inh, POLK inh) | WRN helicase inh-2 24µM | TO DNA binding 24µM | BLM helicase inh inactive
COc1ccc(N(CC(=O)NCCSCc2ccco2)S(=O)(=O)c2ccccc2)cc1	none
O=[N+]([O-])c1ccc(Nc2nc(Cl)nc(NCCO)n2)cc1	none
CCn1c(=S)[nH]c2scc(-c3cccs3)c2c1=O	none
CCc1nnc(NC(=O)c2cc(-c3ccc(C)o3)nc3ccccc23)s1	WRN helicase inh-1 inconclusive (no result: POLB inh) | WRN helicase inh-2 inconclusive | TO DNA binding inactive | BLM helicase inh inactive
Nc1c(S(=O)(=O)O)cc(NC(=O)c2ccccc2)c2c1C(=O)c1ccccc1C2=O	FEN1 inh inconclusive, POLI inh inconclusive, POLB inh 22.4µM, WRN helicase inh-1 28.2µM, Pol eta inh 17.8µM | WRN helicase inh-2 12.1µM | TO DNA binding 10.8µM | BLM helicase inh 19.2µM
CCOc1cc(/C=C2/SC(=S)N(CC3CCCO3)C2=O)ccc1O (stereo not drawn)	POLI inh 28µM, POLB inh inconclusive, WRN helicase inh-1 35µM | WRN helicase inh-2 inconclusive | TO DNA binding inactive | BLM helicase inh 22µM
COC(=O)c1c(NC(=O)CCCOc2cccc(C)c2)sc2c1C(C(=O)OC)CC2 (stereo not drawn)	FEN1 inh 70.8µM, POLI inh inconclusive (no result: WRN helicase inh-1) | WRN helicase inh-2 inactive | TO DNA binding inactive | BLM helicase inh inconclusive
CCOC(=O)CC(=O)CSc1nc(-c2ccccc2)cc(-c2ccccc2)c1C#N	none
OC1C(Br)=Cc2ccccc21 (stereo not drawn)	none (no result: POLB inh, WRN helicase inh-1, Pol eta inh)
O=C1CC2(CCCC2)CC(=O)N1CCNC[C@H]1COc2ccccc2O1	none (no result: FEN1 inh, POLI inh, POLB inh, WRN helicase inh-1, Pol eta inh)
Cc1ccccc1N=Cc1cc2c(cc1O)OC(N)=C(C#N)C2c1ccccc1 (stereo not drawn)	WRN helicase inh-1 inconclusive, Pol eta inh inconclusive, POLK inh inconclusive | WRN helicase inh-2 inconclusive | TO DNA binding inactive | BLM helicase inh inconclusive
Cc1ccc(C(=O)NCc2ccco2)c(C)c1	none
COc1cccc(/C=C2/C(=O)NN(c3ccc(Br)cc3)C2=O)c1O	POLB inh inconclusive, WRN helicase inh-1 0.67µM, Pol eta inh 79.4µM | WRN helicase inh-2 17.1µM | TO DNA binding inactive | BLM helicase inh 6.81µM
COc1ccc(C(CC(=O)Nc2cccc(C)c2C)N2Cc3ccccc3C2=O)cc1 (stereo not drawn)	none (no result: WRN helicase inh-1)
CN1CCN(C2=C(Cl)C(=O)c3ccccc3C2=O)CC1	FEN1 inh inconclusive, POLI inh 6.31µM, WRN helicase inh-1 inconclusive, Pol eta inh 3.55µM (no result: POLB inh) | WRN helicase inh-2 inconclusive | TO DNA binding inactive | BLM helicase inh 3.41µM
CCOc1ccc(/C=C/C(=O)Nc2sc3c(c2C(=O)OC)CCCC3)cc1	none (no result: WRN helicase inh-1)
Cc1ccc(S(=O)(=O)c2ccc([N+](=O)[O-])cn2)cc1	POLI inh inconclusive, WRN helicase inh-1 inconclusive | WRN helicase inh-2 inactive | TO DNA binding inactive | BLM helicase inh inactive
COc1ccc(OC)c(/C=N/Nc2nc(C)cc(=O)[nH]2)c1	POLB inh inconclusive, WRN helicase inh-1 89µM, Pol eta inh inconclusive | WRN helicase inh-2 inactive | TO DNA binding inactive | BLM helicase inh inactive
